Screens deposited in PubChem BioAssay by National Center for Advancing Translational Sciences (NCATS).
NS1 inh: blocks influenza NS1 protein function | Potency, µM (highest dose often 46.1 µM), inactives show at the highest dose activity, positive = more growth | 270,000 compounds, 0.4% hits; calls by dose curve; note: actives are rising curves; nearly all actives have a fitted effect of over 50% in size
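Recovery from NS1-induced slow growth read by OD600 in budding yeast switched to galactose assay medium (pH 6.0, -URA) at 1:100 dilution. Compound 23 nl per well; the matching strain lacking NS1 serves as control.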
Pf growth 96h: P. falciparum growth inhibition at 96 hours | P. falciparum luciferase reporter growth, 96 h | Potency, µM (doses to about 28.7 µM), for the others: at the highest dose activity change, negative = inhibition, most hits filed as inhibitors | 320,000 compounds, 6.9% hits; note: % is set by controls: 0 for no effect and ±100 for the full control effect
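Erythrocytes infected with luciferase-expressing P. falciparum were dispensed at 2% hematocrit and 0.05% parasitemia (final), then incubated with compounds 96 hours at 37 C in 5% CO2. Luminescence after detection reagent addition reported growth.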
Pf growth 48h: P. falciparum growth inhibition at 48 hours (one generation); P. falciparum luciferase growth in erythrocytes, 48 h; Potency, µM (series often up to 28.7 µM), for inactives: top-dose activity change, negative = inhibition, actives largely listed as inhibitors; 310,000 compounds, 5.9% hits; note: % is set by controls: 0 for no effect and ±100 for the full control effect
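Cell-based growth assay: transgenic P. falciparum expressing firefly luciferase, cultured in red cells within RPMI 1640 containing 0.5% w/v Albumax, 24 mM bicarbonate and gentamycin. A drop in luciferase activity indicates inhibition.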
HCV inhibitor: inhibitors of hepatitis C virus infection. AID 651820. 340,000 compounds, 3.4% hits. Potency, µM (series often up to 41.8 µM), inactives show at the top dose activity change, negative = inhibition, most hits filed as inhibitors. Huh7.5.1 HCVcc-Cre infection, luciferase reporter, 44 h; note: % is set by controls: 0 for no effect and ±100 for the full control effect
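Infectious HCV cell culture screen: compound-treated cells (1,000/well, pre-plated 4 h) are infected with HCVcc-Cre at roughly 0.5 moi and grown 44 h. Infection is quantified by luciferase signal after 15 min substrate incubation at room temperature.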
VACV Venus inh: inhibitors of vaccinia virus (Venus reporter) | 330,000 compounds, 0.46% hits | Vaccinia virus Venus reporter expression, fluorescence | Potency, µM (top dose mostly 36.5 µM), inactives show at the highest dose activity change, negative = inhibition, actives largely listed as inhibitors; calls by dose curve; tested in A549 cells; note: % is set by controls: 0 for no effect and ±100 for the full control effect; nearly all actives have a fitted effect of over 30% in size
Vaccinia mCherry: vaccinia inhibition (mCherry reporter). Vaccinia virus mCherry reporter infection, fluorescence. Potency, µM (highest dose often 36.5 µM), without a hit: at the top dose activity change, negative = inhibition, actives largely listed as inhibitors. 310,000 compounds, 0.63% hits. AID 720579; calls by dose curve; tested in A549 cells; note: % is set by controls: 0 for no effect and ±100 for the full control effect; nearly all actives have a fitted effect of over 35% in size
An asterisk follows results filed as active; i = inactive; ? = inconclusive; · = no result shown; [ ] = remark or other dose. A selection: hits, their analogues and other compounds. The true share with any hit is near 11%. Unless noted, calls come from the whole dose curve; as a rule, active = well fitted inhibition curve with a large enough effect; inconclusive = small, poorly fitted or top-dose-only effect, or another doubt; inactive = no such curve, though single readings can be large or run the other way. Potency is the fitted concentration of half-maximal effect.

SMILES | NS1 inh | Pf growth 96h | Pf growth 48h | HCV inhibitor | VACV Venus inh | Vaccinia mCherry
CCOC(=O)C1CCCCN1C(=O)/C(=C/c1ccc(OC)cc1)c1ccc(OC)c(OC)c1 (stereo unspecified) | · | · | · | 12% | -6% | -1%
CC(=O)c1c(CC(=O)O)[nH]n(-c2nc3ccccc3s2)c1=O | 2% | 4% | · | 3% | · | ·
C=CCn1c(SCC(=O)c2c(N)n(C3CC3)c(=O)[nH]c2=O)nnc1-c1ccoc1C | · | ? | 9.3µM* | 10% | -2% | i
CCSc1nnc(-c2ccccc2SC)o1 | · | 8.3µM* | i | -17% | -11% | i
O=C(COC(=O)c1ccc(O)cc1)Nc1cc(S(=O)(=O)N2CCOCC2)ccc1Cl | · | 4.7µM* | ? | -7% | · | ·
CCOC(=O)N1CCC(NC(=O)c2ccc3c(c2)sc2nc(-c4cccc(OC)c4)cn23)CC1 | ? | 10% | 7.4µM* | ? | · | ·
c1ccc(Nc2nc(-c3ccccn3)cs2)cc1 | -179% | -48% | 6% | ? | -27% | -29%
CCOC(=O)N1CCN(c2nc(-c3ccccc3)c3ccccc3n2)CC1 | -1% | ? | 10µM* | ? | -6% | i
O=C(CC(=O)N/N=C\c1c(Cl)cccc1Cl)NCc1ccccc1 | 9% | 1µM* | 6% | 10% | -14% | -18%
COc1ccc(C2CC(=O)n3nc(C45CC6CC(CC(C6)C4)C5)nc3S2)cc1OC (stereo unspecified) | -4% | ? | 1% | 12% | -12% | -16%
COc1ccc(C(=O)c2sc(NC(C)C)nc2N)cc1OC | 0% | ? | -26% | ? | 11µM* | ·
O=C1[C@H]2[C@@H](c3ccc(Cl)cc3)N3C(=O)N(c4cccc(Cl)c4)C(=O)[C@@]3(Cc3ccc(Cl)cc3)[C@H]2C(=O)N1C1CCCCC1 | · | ? | 2.6µM* | 12% | -18% | -2%
COc1cc([C@@H]2CC=C(C(=O)O)[C@H](c3ccccc3)N2S(=O)(=O)c2ccc(C)cc2)cc(OC)c1OC | · | 8.3µM* | 3.3µM* | 16% | -11% | i
c1ccc(CN(Cc2ccco2)C(c2ccncc2)c2nnnn2C2CCCC2)cc1 (stereo unspecified) | ? | 10µM* | ? | 4% | 6% | i
COc1ccc(/C=N/NS(=O)(=O)c2ccc(F)cc2)cc1CN1CCSCC1 | 0% | ? | -16% | 7% | -4% | i
COc1ccccc1CN1CC(C(=O)NCC2CCCO2)CC1=O (stereo unspecified) | -1% | 5% | 2% | 4% | 2% | 1%
CN1/C(=C\C(=O)COC(=O)c2nccnc2N)C(C)(C)c2ccccc21 | · | 27% | ? | -5% | -8% | -7%
O=C(NCc1ccco1)c1cc(-c2ccccn2)nc2ccccc12 | 0% | -34% | -11% | ? | -6% | i
O=C(NCc1nc2ccccc2[nH]1)C1=C[C@@H](c2csc3ccccc23)C[C@@H](OCc2ccc(CO)cc2)O1 | 16% | 3.3µM* | ? | 6%[8.37 µM] | ? | i
CC1(C(=O)NS(=O)(=O)c2ccccc2Cl)CCN1C(=O)C1(c2ccccc2)CC1 (stereo unspecified) | · | · | · | · | 3% | i
COC(=O)c1ccc(Nc2nc(C)cc(C)n2)cc1 | -35% | 60% | 3% | 16% | -9% | i
CCOc1ccc(-c2cc(C(=O)NCCCn3ccnc3)c3cc(Br)ccc3n2)cc1 | 8% | ? | 1.7µM* | 10µM* | ? | ?
Oc1ccccc1N=Nc1ccccc1O | · | 68% | 2.6µM* | 0.89µM* | ? | ?
CSCC(=O)N1CCC(n2nccc2NC(=O)CCCc2ccccc2)CC1 | 0% | -7% | -16% | 8% | -15% | i
C[C@]12CC[C@@H]3c4ccc(OC(=O)c5ccccc5)cc4CC[C@H]3[C@@H]1CC[C@@H]2O | -2% | 8.3µM* | ? | -6% | 4% | -7%
SMILES | NS1 inh | Pf growth 96h | Pf growth 48h | HCV inhibitor | VACV Venus inh | Vaccinia mCherry
O=C(c1cc2ccccc2cc1O)N1CCN(c2ccccn2)CC1 | -8% | ? | ? | -6% | 4% | ?
OCC[C@H]1C[C@@H](O)[C@H](O)[C@]2(CCc3ccccc3CO2)O1 | · | 38% | 8% | -3% | -9% | -16%
COc1ccc(-c2coc3c(C)c4oc(=O)c(CCC(=O)O)c(C)c4cc23)cc1 | 8% | ? | -1%[0.00184 µM] | 2.5µM* | -12% | -29%
CC(C(Sc1ccccc1N)c1ccccc1)[N+](=O)[O-] (stereo unspecified) | -34% | 0% | 2.6µM* | 7% | · | ·
COc1ccc(/C=N/NC(=O)CC#N)cc1Oc1nc(Cl)ncc1F | 6% | 19% | -18% | -1% | · | ·
COc1ccc(C(C(=O)NC2CCCCC2)N(C(=O)c2snc(C(N)=O)c2N)c2ccc(OC)cc2OC)cc1 (stereo unspecified) | -14% | 27% | ? | 8.9µM* | -10% | -12%
Cc1ccc(C)c(Oc2coc3cc(OC(=O)c4cccs4)ccc3c2=O)c1 | · | · | · | 2% | -9% | -14%
CC(=O)N1c2ccc(S(=O)(=O)N3CCC(C(=O)NC4CCC(C)CC4)CC3)cc2CC1C (stereo unspecified) | -16% | 5.2µM* | ? | -14% | · | ·
CCC(=O)N1CCc2cc(S(=O)(=O)CCC(=O)Nc3ccc(Cl)c(C(F)(F)F)c3)ccc21 | · | · | · | · | 7.9µM* | 5µM*
COc1ccc(OC)c(S(=O)(=O)N2CCCC(C(=O)NCc3ccccn3)C2)c1 (stereo unspecified) | 5% | -2% | 5% | 7% | 20% | -1%
CC1=Nc2ccccc2N=C(NC(=O)CSc2nnnn2-c2ccccc2)C1c1ccccc1 (stereo unspecified) | -10% | -20% | ? | ? | -24% | ·
Cc1cc(NC(=O)CCC(=O)N(Cc2ccco2)C2(C(=O)NC3CCCCC3)CCCCC2)no1 | 0% | 1.3µM* | -25% | ? | 7% | -20%
O=C(CCSc1ccccc1)N1CCCC1 | 2% | 45% | 82% | 0% | -25% | ?
Cc1nnsc1S(=O)(=O)Cc1ccccc1C(F)(F)F | · | ? | 2% | 19% | 2% | -6%
CCCCCCCCOC(=O)c1ccccc1C(=O)OCCCCCCCC | · | -8% | -9% | · | · | ·
COc1ccc(-n2nc3c(c2NC(=O)c2cc4ccccc4oc2=O)CS(=O)(=O)C3)cc1 | 6.3µM* | · | · | · | · | ·
O=C(Nc1ccc2nc(-c3cccs3)c(-c3cccs3)nc2c1)NC1CC1 | -1% | 9.3µM* | · | 25µM* | · | ·
Oc1cc(-c2cccnc2)cc2cccnc12 | · | 4.1µM* | 7.4µM* | · | · | ·
Cc1oc2c(c1C(=O)NCCO)CCCC2 | 7% | 0.013µM* | · | 11% | -8% | -16%
COc1ccc(CC(=O)Nc2ccc(S(=O)(=O)N(C)C3CCN(C)CC3)cc2)cc1 | · | ? | ? | 0% | · | ·
